A selection: hits, their analogues and other compounds. The true share with any hit is near 2.4%.
HepG2 viability = counter-screen for TGF-b inhibitors: cytotoxicity in HepG2 cells | AID 588856 | Potency, µM (titrated, usually from 46.1 µM), inactives show at the highest dose activity change, negative = cytotoxicity, actives largely listed as cytotoxic | 410,000 tested, 0.76% active | HepG2 CAGA-GFP viability, ATP luminescence, 18 h
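CellTiter-Glo luminescence gave cytotoxicity after 18 hours at 37 degrees C. The cells were HepG2 CAGA-GFP in 1% FBS DMEM, stimulated with 500 pg/mL TGF-beta after compound addition. %Activity was normalised to no-cell wells (complete cell-killing) and DMSO (no toxicity), and curves were fitted and classified.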
S2 tox = cell viability loss in ATXN counter-screen; S2 cells (HEK-293 line with an ATXN2-luciferase reporter) viability, CellTiter-Fluor protease fluorescence, 24 h; Potency, µM (doses to about 56.7 µM), most hits filed as cytotoxic; 400,000 tested, 0.49% active; AID 651635; note: nearly all actives have a fitted effect of over 40% in size
ATXN2 expr inh = inhibitors of ATXN2 expression; HEK-293 ATXN2-luciferase reporter, luminescence, 24 h; Potency, µM (series often up to 57 µM), for the others: at the highest dose activity change, negative = inhibition, actives largely listed as inhibitors; 360,000 tested, 0.72% active; AID 1745845; note: % is set by controls: 0 for no effect and ±100 for the full control effect; nearly all actives have a fitted effect of over 55% in size
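ATXN2-luciferase reporter cells (luciferase flanked by upstream and downstream ATXN2 gene portions) were treated 24 h at 37 °C with compounds at up to 57 uM. SteadyGlo luminescence gave expression; GF-AFC fluorescence gave viability.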
Apoferritin bind = binds horse apoferritin like a general anesthetic; P02791; apoferritin/1-aminoanthracene competitive binding, fluorescence; Potency, µM (highest dose often 77.5 µM), without a hit: top-dose activity change, negative = displacement, most hits filed as inhibitors; 350,000 tested, 0.074% active; AID 485281; note: % is set by controls: 0 for no effect and ±100 for the full control effect; nearly all actives have a fitted effect of over 20% in size
Target sequence (P02791 2-175 limits assumed): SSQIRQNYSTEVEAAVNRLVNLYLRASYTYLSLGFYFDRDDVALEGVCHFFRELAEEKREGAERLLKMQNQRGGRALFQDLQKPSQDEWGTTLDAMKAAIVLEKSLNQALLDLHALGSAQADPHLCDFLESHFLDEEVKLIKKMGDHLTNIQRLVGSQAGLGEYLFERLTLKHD
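Read-out: endpoint 1-AMA fluorescence, excitation 380 nm and emission 535 nm, after compounds sit 10 min at room temperature with 10 uM horse-spleen apoferritin in 50% saturated 1-AMA/PBS. Values come from four-parameter Hill fits.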
TGFb SMAD3 inh = TGF-b pathway inhibition; HepG2 CAGA-GFP TGF-b/SMAD3 reporter, GFP fluorescence, 18 h; TGF-beta stimulated, 500 pg/mL final; Potency, µM (series often up to 46.1 µM), for the others: at the top dose activity, negative = inhibition, most hits filed as inhibitors; 410,000 tested, 1.2% active; AID 588855; note: % is set by controls: 0 for no effect and ±100 for the full control effect; nearly all actives have a fitted effect of over 65% in size
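Read-out: total well GFP (ex488/em500-530) summed from mean per-cell fluorescence. Cells: HEPG2 CAGA-GFP, 1% FBS DMEM, 18 h at 37 degrees C with 500 pg/mL final TGF-beta. Unstimulated wells served as the full-inhibition control; stimulated DMSO wells = 0%.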
Active calls of the source: *; i = inactive; ? = inconclusive; nt = no result given; [ ] = remark or other dose. Calls come from the whole dose curve; as a rule, active = well fitted curve in the direction sought with a large enough effect; inconclusive = small, poorly fitted or top-dose-only effect, or another doubt; inactive = no such curve, though single readings can be large; an effect the other way counts as inactive or inconclusive. Potency is the fitted concentration of half-maximal effect.

SMILES	HepG2 viability	S2 tox	ATXN2 expr inh	Apoferritin bind	TGFb SMAD3 inh
C[C@H](O)[C@@H]1CN2CCc3c([nH]c4ccccc34)[C@@H]2C[C@@H]1N(C)C(=O)Nc1cc(Cl)cc(Cl)c1	-19%	i	-6%	nt	?
c1ccc(C(CN2CCOCC2)c2ccccc2)cc1	4%	i	-9%	-8%	18%
CCOc1cc(/C=C2\CCC/C(=C\c3cc(Cl)c(O)c(OCC)c3)C2=O)cc(Cl)c1O	7.9µM*	16µM*	8.9µM*	?	5µM*
Cc1ccc2cccc(O)c2n1	-118%	nt	nt	nt	?
O=S(=O)(Nc1cc(Cl)ccc1-n1cncn1)c1ccccc1Cl	-14%	i	5%	nt	-2%
O=C(NC(NC(=S)Nc1cccc(Cl)c1)C(Cl)(Cl)Cl)OCc1ccccc1 (stereo not drawn)	11µM*	?	?	-20%	6.3µM*
C=C1C(=O)[C@]23C[C@H]1CC[C@H]2[C@]1(C)[C@@H](OC(C)=O)CC[C@@](C)(C(=O)O)[C@H]1C[C@@H]3OC(C)=O	-85%	?	18µM*	nt	10µM*
CCOC(=O)c1ccc2c(c1)n(CC)c(/C=C/Nc1ccccc1)[n+]2CC	-28%	11µM*	?	-11%	9%
CNS(=O)(=O)c1cccc(C(=O)OCC(=O)c2ccc3c(c2)OCCO3)c1	-1%	i	18µM*	nt	-5%
CN(C)c1nc(Cc2ccc(NC(=O)c3ccc(C(F)(F)F)cc3)cc2)nc(N(C)C)c1CC(=O)O	nt	nt	2%	nt	nt
C/C=C\C1=C(CO)C(=O)C2O[C@]2(CC=C(C)C)C1=O (stereo partly drawn)	nt	nt	nt	-11%[15.3 µM]	nt
CN1CCN(c2cc3c(c4c2[nH]c2ccccc24)C(=O)CC(C)(C)C3)CC1	11µM*	?	?	216%	?
O=C(CC1(c2cccc(F)c2)CC(=O)N(Cc2cccnc2)C1=O)N1CCCCCCC1 (stereo not drawn)	nt	i	nt	nt	nt
CC(C)Cc1nc2cc(NS(=O)(=O)N(C)C)cc(C(=O)N3CCc4ccccc4C3)c2n1C	nt	i	nt	nt	nt
CN(c1ccc(C(=O)Nc2ccc(Cl)cn2)cc1)S(=O)(=O)c1ccccc1	-38%	?	-33%	-7%	-28%
Cc1cnc(NC(=O)Nc2cc(Br)c(C)cc2OC[C@@H]2CNCCO2)cn1	nt	nt	1.2µM*	nt	nt
CC(C)N(Cc1ccccc1)C(=O)c1nc(-c2ccc(Cl)cc2)n2c1CCCCC2	-14%	?	?	92%	?
Cc1cc(C2N=C(N)Nc3nc4ccccc4n32)c(C)n1-c1ccccc1Cl (stereo not drawn)	-41%	i	-10%	?	11µM*
CC(NC(=O)c1cccnc1)c1nnc2n1CCN(Cc1ccc(-c3ccccc3)cc1)CC2 (stereo not drawn)	nt	i	nt	nt	nt
CCC(=O)NC(c1ccccc1OC)c1ccc2cccnc2c1O (stereo not drawn)	3.5µM*	?	?	-14%	2.5µM*
c1csc(-c2nc3c4ccccc4c4ccccc4c3[nH]2)c1	-7%	i	2%	59%	?
CC(=O)Nc1cc([N+](=O)[O-])cc(NC(C)=O)c1NC(C)=O	0%	nt	nt	nt	23%
COc1ccc([N+](=O)[O-])c(S(=O)(=O)c2ccccc2)n1	14µM*	nt	12µM*	-5%	3.2µM*
Cc1ccc(NC(=O)C2SC(=Nc3ccccc3)C(C(=O)Nc3ccc(Cl)cc3)=C2N)cc1 (stereo not drawn)	2%	i	26%	-15%	-26%
CC(C)(C)NC(=O)C(c1ccc(-c2ccccc2)cc1)N(C[C@H]1CC[C@@H]([C@@H]2CC[C@H](CO)O2)O1)C(=O)c1ccc(-c2ccccc2)cc1 (stereo partly drawn)	-2%	nt	?	nt	?
SMILES	HepG2 viability	S2 tox	ATXN2 expr inh	Apoferritin bind	TGFb SMAD3 inh
CCOC(=O)[C@]12Cc3c(cc(OC)c(OC)c3OC)[C@H]1N(C1CCCCC1)C(=O)c1cc(OC)ccc12	nt	14µM*	?	nt	nt
CC(=O)OC[C@@H]1O[C@@H](O/N=C2/C[C@@H](O)[C@@H](O)[C@@H]3[C@H]4C(=O)N(c5ccc(F)cc5F)C(=O)[C@@H]4CC[C@@H]23)[C@H](OC(C)=O)[C@H](OC(C)=O)[C@@H]1OC(C)=O	nt	nt	nt	-4%[15.3 µM]	nt
NC(=O)COC(=O)c1ccccc1OCC(=O)Nc1ccc(Br)cc1	1%	nt	nt	nt	-19%
CCn1c(O)c(/C=C2\C=NN=C2c2ccc(C)cc2)sc1=S	-6%	i	3%	-9%	-8%
C(=C1c2ccccc2Oc2ccccc21)c1ccccc1	0%	nt	nt	nt	0%
CCOc1ccc(/C=C2\CCC(C3CCCC3)C2=O)cc1 (stereo not drawn)	5%	i	47%	-3%	21%
COc1ccc(CNc2ncc(-c3ccc(F)cc3)n2C)c2ccccc12	-43%	i	2µM*	-17%	?
CCC(O)c1cnc(OCc2ccccc2)nc1OCc1ccccc1 (stereo not drawn)	14µM*	i	nt	nt	?
COc1ccc(Br)cc1/C=N/NC(=O)c1ccc(COc2ccc3c(c2)CCC3)o1	8%	i	45%	-15%	0%
Cc1cccc(NC(=O)C2CC3CCC2C3)c1C (stereo not drawn)	4%	i	10%	nt	0%
O=C(CCN1CCCC1Cc1ccccc1)c1ccc2c(c1)OCCO2 (stereo not drawn)	-113%	nt	?	-17%	11µM*
O=C(CCS(=O)(=O)c1ccc(Br)s1)Nc1cc(C(F)(F)F)cc(C(F)(F)F)c1	16µM*	?	?	-22%	?
O=C(c1cccs1)N1CCCC1	-14%	i	4%	-1%	-5%
COC(=O)/C(=C\c1ccc([N+](=O)[O-])o1)NC(=O)c1ccccc1	13µM*	?	?	-3%	11µM*
CCCCNc1c(-c2cccc(-c3ccc(OC)cc3)c2)nc2ccc(C)cn12	-55%	?	?	nt	?
O=C(COC(=O)C(O)c1ccccc1)NC12CC3CC(CC(C3)C1)C2 (stereo not drawn)	6%	i	-2%	11µM*	7%
Fc1ccc(-c2nc3ccc(Cl)cn3c2Cc2ccccc2C(F)(F)F)cc1	-42%	i	68%	nt	13µM*
Oc1c(C(c2ccccn2)N2CCC(Cc3ccccc3)CC2)cc(Cl)c2cccnc12 (stereo not drawn)	-48%	nt	?	-5%	16µM*
O=C(N/N=C/c1c(O)ccc2ccccc12)c1cccc(C(F)(F)F)c1	-34%	nt	3µM*	-14%	?
COc1ccc(-c2cc(C(F)(F)F)c3c(n2)sc2c(O)cc(=O)[nH]c23)c(OC)c1	2.2µM*	i	-12%	-6%	8%
CC(C)(C)NC(=O)C(c1ccc(-c2ccccc2)cc1)N(C[C@H]1CC[C@@H]([C@@H]2CC[C@H](CO)O2)O1)C(=O)c1ccc2ccccc2c1 (stereo partly drawn)	-89%	20µM*	?	nt	?
COc1cc2nc(-c3ccc(N4CCN(C)CC4)cc3)nc(NCCN3CCOCC3)c2cc1OC	nt	nt	0.39µM*	nt	nt

High-throughput results as filed in PubChem.
